Drawing on paper PMC7862700, “An all-to-all approach to the identification of sequence-specific readers for epigenetic DNA modifications on cytosine”, this text covers binding signal for one sequence.

Experiment in all cases: DAPPL (digital affinity profiling via proximity ligation, sequencing); 10 mM Tris-HCl pH 7.5, 50 mM NaCl, 1 mM DTT, 4% glycerol, room temperature, 30 min; GST-TFs on glutathione beads, 16-mer random dsDNA library, 0.1% formaldehyde crosslink after washing; high values mean tight binding
One assay deals with T1, FEV (Homo sapiens, UniProt Q99581 1-238).
T1 sequence: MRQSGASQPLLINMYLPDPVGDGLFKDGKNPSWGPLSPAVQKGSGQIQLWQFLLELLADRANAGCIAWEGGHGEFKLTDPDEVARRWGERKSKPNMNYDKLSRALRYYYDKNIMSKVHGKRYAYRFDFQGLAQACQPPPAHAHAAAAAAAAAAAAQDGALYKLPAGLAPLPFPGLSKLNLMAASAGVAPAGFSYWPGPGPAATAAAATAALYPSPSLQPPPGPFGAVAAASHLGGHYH
Particulars: protein: recombinant; tags: N-terminal GST; dsDNA, one strand shown. In outline: (§1)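 Binding signal is given per hexamer as its read frequency for a factor divided by its frequency in the tag-only sample. GST-fused human transcription factors were expressed in yeast, captured on glutathione beads, barcoded with DNA and pooled with that sample, then incubated with 200 nmole of a 16-mer random double-stranded DNA library in Tris/NaCl/DTT/glycerol buffer for 30 min at room temperature. The pools were then washed, crosslinked, proximity-ligated, amplified by PCR and sequenced on an Illumina NextSeq500.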

In a further assay the target is ETV5 (Homo sapiens, UniProt P41161 1-510). Conditions: protein: recombinant; tags: N-terminal GST; dsDNA, one strand shown. In outline: as §1
Chain of ETV5 (P41161 whole entry): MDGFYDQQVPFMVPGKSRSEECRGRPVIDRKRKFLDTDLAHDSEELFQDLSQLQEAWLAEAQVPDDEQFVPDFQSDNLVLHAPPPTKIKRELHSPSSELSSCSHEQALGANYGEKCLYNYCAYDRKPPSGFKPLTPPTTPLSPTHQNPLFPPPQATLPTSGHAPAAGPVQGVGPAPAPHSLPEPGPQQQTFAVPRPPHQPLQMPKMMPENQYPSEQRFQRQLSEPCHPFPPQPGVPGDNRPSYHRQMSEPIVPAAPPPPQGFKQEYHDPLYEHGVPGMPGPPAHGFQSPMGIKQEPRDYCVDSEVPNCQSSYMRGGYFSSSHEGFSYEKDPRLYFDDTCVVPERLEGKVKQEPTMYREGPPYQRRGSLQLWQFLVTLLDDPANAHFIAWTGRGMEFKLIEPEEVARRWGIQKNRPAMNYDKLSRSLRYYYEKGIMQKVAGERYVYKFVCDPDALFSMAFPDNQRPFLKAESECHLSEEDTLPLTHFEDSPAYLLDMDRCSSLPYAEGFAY
In a further assay the target is HSF1 (Homo sapiens, UniProt Q00613 1-529). Conditions: protein: recombinant; tags: N-terminal GST; chain copies: 3; dsDNA, one strand shown. The gist of the method: as §1
Chain of HSF1 (Q00613 whole entry): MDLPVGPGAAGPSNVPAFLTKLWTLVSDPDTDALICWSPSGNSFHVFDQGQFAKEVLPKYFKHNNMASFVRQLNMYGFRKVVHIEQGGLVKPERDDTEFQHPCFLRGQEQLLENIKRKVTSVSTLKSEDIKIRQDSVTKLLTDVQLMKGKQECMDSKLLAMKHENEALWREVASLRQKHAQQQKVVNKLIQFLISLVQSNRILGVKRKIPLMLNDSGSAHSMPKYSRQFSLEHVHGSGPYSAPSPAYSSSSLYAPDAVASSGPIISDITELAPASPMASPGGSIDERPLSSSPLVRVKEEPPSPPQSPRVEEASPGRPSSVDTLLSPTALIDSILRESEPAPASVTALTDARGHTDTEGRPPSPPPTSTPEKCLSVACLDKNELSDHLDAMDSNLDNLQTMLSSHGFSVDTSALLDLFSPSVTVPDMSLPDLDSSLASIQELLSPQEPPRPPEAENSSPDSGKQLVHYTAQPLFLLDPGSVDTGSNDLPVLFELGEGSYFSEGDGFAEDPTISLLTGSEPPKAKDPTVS
Another assay deals with T2, SPIC (Homo sapiens, UniProt Q8N5J4 1-248).
T2 sequence: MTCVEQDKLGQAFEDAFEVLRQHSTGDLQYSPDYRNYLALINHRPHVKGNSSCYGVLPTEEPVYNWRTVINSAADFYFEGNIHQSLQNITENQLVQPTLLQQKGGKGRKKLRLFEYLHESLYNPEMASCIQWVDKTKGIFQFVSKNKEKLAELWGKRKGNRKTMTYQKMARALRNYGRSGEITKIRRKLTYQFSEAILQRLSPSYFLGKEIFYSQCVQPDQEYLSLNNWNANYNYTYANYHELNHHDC
Particulars: protein: recombinant; tags: N-terminal GST; dsDNA, one strand shown. In outline: as §1

Another assay addresses ELF4 (Homo sapiens, UniProt Q99607 1-663). Conditions: protein: recombinant; tags: N-terminal GST; dsDNA, one strand shown. The gist of the method:
as §1

A further assay addresses T3, ELK4 (Homo sapiens, UniProt P28324-2 1-405).
T3 sequence: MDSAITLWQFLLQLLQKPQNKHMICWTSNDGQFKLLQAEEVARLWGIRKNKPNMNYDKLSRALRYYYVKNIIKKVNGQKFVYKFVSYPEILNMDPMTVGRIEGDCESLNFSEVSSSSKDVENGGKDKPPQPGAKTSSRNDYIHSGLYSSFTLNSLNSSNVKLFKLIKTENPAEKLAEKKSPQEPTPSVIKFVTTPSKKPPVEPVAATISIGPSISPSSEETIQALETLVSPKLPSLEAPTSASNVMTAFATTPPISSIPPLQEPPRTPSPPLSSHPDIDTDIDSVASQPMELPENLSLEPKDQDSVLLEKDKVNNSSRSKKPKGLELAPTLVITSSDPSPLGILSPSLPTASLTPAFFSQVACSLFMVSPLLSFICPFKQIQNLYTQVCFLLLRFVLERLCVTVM
Conditions: protein: recombinant; tags: N-terminal GST; dsDNA, one strand shown. The gist of the method:
as §1

For another assay, the target named is T4, ETV2 (Homo sapiens, UniProt O00321 1-342).
T4 sequence: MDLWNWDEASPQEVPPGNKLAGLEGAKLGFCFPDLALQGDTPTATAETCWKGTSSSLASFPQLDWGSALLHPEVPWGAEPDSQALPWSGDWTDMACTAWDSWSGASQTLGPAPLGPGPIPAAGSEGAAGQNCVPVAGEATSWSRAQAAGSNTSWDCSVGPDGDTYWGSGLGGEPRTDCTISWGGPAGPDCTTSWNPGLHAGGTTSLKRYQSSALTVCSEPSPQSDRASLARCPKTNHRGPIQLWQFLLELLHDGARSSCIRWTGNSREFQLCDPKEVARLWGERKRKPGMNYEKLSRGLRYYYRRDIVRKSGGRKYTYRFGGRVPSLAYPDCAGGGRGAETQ
Particulars: protein: recombinant; tags: N-terminal GST; dsDNA, one strand shown. In outline:
as §1

The next assay has as its target T5, ELF3 (Homo sapiens, UniProt P78545 1-371).
T5 sequence: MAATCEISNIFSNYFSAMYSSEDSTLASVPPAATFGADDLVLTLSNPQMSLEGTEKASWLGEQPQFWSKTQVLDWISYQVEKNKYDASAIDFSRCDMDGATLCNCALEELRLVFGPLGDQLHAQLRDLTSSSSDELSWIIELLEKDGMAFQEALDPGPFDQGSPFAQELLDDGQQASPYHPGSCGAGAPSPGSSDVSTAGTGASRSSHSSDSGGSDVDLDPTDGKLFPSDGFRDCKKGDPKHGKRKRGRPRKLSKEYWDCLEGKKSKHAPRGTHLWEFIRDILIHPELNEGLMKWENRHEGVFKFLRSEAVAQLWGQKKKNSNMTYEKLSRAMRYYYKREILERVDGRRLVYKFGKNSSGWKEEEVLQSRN
Conditions: protein: recombinant; tags: N-terminal GST; dsDNA, one strand shown. The gist of the method:
as §1

In a further assay the target is CRX (Homo sapiens, UniProt O43186 1-299). Conditions: protein: recombinant; tags: N-terminal GST; dsDNA, one strand shown. The gist of the method: as §1
Chain of CRX (O43186 whole entry): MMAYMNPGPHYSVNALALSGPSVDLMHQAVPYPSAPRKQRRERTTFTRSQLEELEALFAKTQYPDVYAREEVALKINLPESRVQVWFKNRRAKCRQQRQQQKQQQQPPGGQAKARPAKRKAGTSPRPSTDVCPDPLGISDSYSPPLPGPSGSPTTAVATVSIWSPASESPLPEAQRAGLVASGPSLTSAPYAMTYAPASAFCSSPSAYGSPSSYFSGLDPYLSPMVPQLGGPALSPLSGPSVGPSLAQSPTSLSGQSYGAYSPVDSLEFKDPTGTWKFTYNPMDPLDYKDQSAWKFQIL
For the next assay, the target named is ETV1 (Homo sapiens, UniProt P50549 1-477). Particulars: protein: recombinant; tags: N-terminal GST; dsDNA, one strand shown. The gist of the method:
as §1

For a further assay, the target named is T6, ERF (Homo sapiens, UniProt P50548 1-548).
T6 sequence: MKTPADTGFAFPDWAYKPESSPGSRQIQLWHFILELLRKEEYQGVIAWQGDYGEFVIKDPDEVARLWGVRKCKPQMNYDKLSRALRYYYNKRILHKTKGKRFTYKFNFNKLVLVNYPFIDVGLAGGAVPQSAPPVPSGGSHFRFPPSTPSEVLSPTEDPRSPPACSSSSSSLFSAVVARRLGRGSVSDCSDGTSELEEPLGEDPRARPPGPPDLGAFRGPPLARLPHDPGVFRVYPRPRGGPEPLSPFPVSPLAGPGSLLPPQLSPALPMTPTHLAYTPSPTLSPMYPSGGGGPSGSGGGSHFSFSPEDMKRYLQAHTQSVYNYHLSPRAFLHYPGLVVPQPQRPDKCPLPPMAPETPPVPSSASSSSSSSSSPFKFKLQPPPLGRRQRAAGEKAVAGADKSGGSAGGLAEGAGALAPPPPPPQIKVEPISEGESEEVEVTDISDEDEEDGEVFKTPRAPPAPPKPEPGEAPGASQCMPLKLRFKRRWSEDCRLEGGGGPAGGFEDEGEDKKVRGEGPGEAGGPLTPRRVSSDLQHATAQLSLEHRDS
Particulars: protein: recombinant; tags: N-terminal GST; dsDNA, one strand shown. In outline: as §1

A further assay addresses T7, ETV3L (Homo sapiens, UniProt Q6ZN32 1-361).
T7 sequence: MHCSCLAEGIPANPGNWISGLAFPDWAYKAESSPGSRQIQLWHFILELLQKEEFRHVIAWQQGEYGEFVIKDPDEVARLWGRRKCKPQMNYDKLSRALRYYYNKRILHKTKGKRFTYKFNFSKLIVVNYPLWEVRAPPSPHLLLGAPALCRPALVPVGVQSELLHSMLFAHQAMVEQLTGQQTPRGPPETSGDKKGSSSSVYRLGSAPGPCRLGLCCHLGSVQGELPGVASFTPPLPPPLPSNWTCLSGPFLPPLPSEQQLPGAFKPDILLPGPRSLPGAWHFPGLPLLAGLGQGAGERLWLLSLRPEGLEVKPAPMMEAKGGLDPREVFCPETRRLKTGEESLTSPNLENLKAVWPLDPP
Particulars: protein: recombinant; tags: N-terminal GST; dsDNA, one strand shown. In outline:
as §1

The target in the next assay is T8, ETS2 (Homo sapiens, UniProt P15036 1-469).
T8 sequence: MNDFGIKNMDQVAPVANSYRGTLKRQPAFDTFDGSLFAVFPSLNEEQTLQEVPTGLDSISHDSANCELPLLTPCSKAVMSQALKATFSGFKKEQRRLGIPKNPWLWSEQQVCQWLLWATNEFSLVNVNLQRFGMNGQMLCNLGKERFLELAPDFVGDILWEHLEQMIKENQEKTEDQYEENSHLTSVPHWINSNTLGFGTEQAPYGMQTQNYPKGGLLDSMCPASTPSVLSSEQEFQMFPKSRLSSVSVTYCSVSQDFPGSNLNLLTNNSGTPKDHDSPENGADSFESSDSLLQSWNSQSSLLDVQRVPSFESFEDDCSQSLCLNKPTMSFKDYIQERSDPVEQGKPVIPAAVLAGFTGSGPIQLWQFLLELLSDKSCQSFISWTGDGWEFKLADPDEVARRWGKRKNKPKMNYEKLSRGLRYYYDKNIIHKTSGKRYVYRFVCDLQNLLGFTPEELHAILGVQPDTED
Conditions: protein: recombinant; tags: N-terminal GST; dsDNA, one strand shown. The gist of the method: as §1

Another assay deals with T9, SPDEF (Homo sapiens, UniProt O95238 1-335).
T9 sequence: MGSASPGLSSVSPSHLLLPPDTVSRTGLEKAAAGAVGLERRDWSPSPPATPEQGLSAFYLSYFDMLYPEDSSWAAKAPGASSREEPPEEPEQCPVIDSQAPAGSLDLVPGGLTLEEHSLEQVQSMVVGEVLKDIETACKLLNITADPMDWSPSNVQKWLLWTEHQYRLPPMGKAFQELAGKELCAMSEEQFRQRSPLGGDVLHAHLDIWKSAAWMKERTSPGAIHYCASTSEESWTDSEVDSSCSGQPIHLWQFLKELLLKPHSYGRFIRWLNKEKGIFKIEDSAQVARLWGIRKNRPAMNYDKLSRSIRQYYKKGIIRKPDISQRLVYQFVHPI
Particulars: protein: recombinant; tags: N-terminal GST; dsDNA, one strand shown. The gist of the method: as §1

The target of another assay is T10, ETV7 (Homo sapiens, UniProt Q9Y603 1-341).
T10 sequence: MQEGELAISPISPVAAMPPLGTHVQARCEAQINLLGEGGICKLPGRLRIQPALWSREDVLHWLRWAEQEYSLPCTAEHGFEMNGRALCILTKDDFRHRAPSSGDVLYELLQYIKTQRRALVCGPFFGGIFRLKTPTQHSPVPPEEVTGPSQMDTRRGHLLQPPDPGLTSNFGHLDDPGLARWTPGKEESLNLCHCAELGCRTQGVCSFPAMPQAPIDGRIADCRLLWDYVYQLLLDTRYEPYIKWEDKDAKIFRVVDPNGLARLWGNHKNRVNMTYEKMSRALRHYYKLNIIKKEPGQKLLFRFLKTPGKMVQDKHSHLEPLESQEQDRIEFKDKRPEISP
Conditions: protein: recombinant; tags: N-terminal GST; dsDNA, one strand shown. In outline:
as §1

The target of a further assay is T11, ELF5 (Homo sapiens, UniProt Q9UKW6-2 1-255).
T11 sequence: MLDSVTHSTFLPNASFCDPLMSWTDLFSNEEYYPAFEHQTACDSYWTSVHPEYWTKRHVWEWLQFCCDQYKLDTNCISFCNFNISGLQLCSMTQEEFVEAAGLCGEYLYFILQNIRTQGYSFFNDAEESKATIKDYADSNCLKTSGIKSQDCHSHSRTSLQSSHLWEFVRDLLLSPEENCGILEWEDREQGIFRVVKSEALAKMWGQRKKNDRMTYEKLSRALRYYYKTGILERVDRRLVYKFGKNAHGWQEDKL
Conditions: protein: recombinant; tags: N-terminal GST; dsDNA, one strand shown. In outline:
as §1

The target of another assay is T12, ETV3 (Homo sapiens, UniProt P41162-2 1-143).
T12 sequence: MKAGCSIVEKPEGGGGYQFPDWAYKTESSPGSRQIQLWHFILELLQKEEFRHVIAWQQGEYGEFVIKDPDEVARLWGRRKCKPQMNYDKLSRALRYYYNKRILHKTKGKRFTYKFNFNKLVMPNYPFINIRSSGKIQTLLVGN
Particulars: protein: recombinant; tags: N-terminal GST; dsDNA, one strand shown. In outline:
as §1

In the next assay the target is ETV6 (Homo sapiens, UniProt P41212 1-452). Conditions: protein: recombinant; tags: N-terminal GST; dsDNA, one strand shown. The gist of the method:
as §1

Chain of ELF4 (Q99607 whole entry): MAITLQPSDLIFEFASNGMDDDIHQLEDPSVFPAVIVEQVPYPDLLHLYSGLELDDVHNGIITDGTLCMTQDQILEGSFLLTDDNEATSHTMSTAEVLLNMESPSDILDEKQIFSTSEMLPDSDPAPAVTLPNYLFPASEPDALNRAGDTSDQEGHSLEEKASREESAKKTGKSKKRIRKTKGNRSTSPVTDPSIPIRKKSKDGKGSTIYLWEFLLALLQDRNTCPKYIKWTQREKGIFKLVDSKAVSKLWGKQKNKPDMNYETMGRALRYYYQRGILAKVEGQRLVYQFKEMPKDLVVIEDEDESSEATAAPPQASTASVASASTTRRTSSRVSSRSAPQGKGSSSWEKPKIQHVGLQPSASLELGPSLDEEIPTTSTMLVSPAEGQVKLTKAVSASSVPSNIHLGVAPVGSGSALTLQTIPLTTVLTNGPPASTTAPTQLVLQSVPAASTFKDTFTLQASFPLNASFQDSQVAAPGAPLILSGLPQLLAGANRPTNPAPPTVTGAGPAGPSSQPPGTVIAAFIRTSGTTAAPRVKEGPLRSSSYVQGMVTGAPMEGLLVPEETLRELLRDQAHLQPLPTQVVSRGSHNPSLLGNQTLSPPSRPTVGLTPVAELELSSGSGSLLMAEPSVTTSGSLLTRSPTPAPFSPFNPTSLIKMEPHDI
Chain of ETV6 (P41212 whole entry): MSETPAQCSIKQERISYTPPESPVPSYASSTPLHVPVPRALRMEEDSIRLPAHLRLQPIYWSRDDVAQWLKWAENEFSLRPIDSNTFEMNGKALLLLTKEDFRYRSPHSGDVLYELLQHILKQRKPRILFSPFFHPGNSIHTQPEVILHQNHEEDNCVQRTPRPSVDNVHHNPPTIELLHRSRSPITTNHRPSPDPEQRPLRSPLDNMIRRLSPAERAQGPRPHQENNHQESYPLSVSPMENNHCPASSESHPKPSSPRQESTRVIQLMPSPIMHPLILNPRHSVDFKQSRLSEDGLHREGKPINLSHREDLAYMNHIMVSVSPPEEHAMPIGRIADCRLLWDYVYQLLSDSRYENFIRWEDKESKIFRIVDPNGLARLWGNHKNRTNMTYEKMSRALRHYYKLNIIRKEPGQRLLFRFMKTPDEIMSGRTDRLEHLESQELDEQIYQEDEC
Chain of ETV1 (P50549 whole entry): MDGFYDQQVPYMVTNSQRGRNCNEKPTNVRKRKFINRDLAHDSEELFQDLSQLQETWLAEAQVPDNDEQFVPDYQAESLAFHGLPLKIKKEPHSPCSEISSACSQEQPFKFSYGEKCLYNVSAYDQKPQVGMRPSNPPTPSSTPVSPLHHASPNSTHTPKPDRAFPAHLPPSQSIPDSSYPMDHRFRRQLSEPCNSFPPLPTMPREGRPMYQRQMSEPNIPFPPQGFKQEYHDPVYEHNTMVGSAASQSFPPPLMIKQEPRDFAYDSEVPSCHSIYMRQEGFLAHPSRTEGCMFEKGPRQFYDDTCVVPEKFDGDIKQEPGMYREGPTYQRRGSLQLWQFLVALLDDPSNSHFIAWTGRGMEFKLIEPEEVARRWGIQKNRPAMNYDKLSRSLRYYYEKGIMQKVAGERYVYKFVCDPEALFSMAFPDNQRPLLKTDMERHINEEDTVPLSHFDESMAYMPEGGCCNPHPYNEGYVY

For AAAACA, the binding signal is 1.34 fold enrichment (6-mer frequency, TF over GST control) in the assay with FEV; 1.31 fold enrichment (6-mer frequency, TF over GST control) with ETV5; 1.25 fold enrichment (6-mer frequency, TF over GST control) with HSF1; 1.42 fold enrichment (6-mer frequency, TF over GST control) with SPIC; 1.39 fold enrichment (6-mer frequency, TF over GST control) with ELF4; 1.22 fold enrichment (6-mer frequency, TF over GST control) in the assay with ELK4. The binding signal with ETV2 is 1.34 fold enrichment (6-mer frequency, TF over GST control); with ELF3, 1.38 fold enrichment (6-mer frequency, TF over GST control); with CRX, 1.13 fold enrichment (6-mer frequency, TF over GST control); with ETV1, 1.37 fold enrichment (6-mer frequency, TF over GST control); with ERF, 1.26 fold enrichment (6-mer frequency, TF over GST control); in the assay with ETV3L it was 1.32 fold enrichment (6-mer frequency, TF over GST control). Also, the binding signal with ETS2 is 1.38 fold enrichment (6-mer frequency, TF over GST control); in the assay with SPDEF, 1.29 fold enrichment (6-mer frequency, TF over GST control); with ETV7, 1.34 fold enrichment (6-mer frequency, TF over GST control); with ELF5, 1.34 fold enrichment (6-mer frequency, TF over GST control); in the assay with ETV3 it was 1.31 fold enrichment (6-mer frequency, TF over GST control); with ETV6, 1.27 fold enrichment (6-mer frequency, TF over GST control).
